In article PMC4336329 (PLoS ONE, 2015):
Among all 310,000 compounds or so, about 14,000 (4.5%) showed an effect of 50% or more. The effect is printed as a negative number. What follows is part of a selection rich in strong results, with near analogues and random picks from the rest.

Target: human ether-à-go-go-related gene (hERG) potassium channel (human, UniProt Q12809)
Assay: primary screen, population patch clamp on CHO cells stably expressing hERG; higher = less effect of the substance
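Note: peak tail current of the secondary pulse compared with the same well before compound.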

Sequence of human ether-à-go-go-related gene (hERG) potassium channel (Q12809 whole entry, looked up): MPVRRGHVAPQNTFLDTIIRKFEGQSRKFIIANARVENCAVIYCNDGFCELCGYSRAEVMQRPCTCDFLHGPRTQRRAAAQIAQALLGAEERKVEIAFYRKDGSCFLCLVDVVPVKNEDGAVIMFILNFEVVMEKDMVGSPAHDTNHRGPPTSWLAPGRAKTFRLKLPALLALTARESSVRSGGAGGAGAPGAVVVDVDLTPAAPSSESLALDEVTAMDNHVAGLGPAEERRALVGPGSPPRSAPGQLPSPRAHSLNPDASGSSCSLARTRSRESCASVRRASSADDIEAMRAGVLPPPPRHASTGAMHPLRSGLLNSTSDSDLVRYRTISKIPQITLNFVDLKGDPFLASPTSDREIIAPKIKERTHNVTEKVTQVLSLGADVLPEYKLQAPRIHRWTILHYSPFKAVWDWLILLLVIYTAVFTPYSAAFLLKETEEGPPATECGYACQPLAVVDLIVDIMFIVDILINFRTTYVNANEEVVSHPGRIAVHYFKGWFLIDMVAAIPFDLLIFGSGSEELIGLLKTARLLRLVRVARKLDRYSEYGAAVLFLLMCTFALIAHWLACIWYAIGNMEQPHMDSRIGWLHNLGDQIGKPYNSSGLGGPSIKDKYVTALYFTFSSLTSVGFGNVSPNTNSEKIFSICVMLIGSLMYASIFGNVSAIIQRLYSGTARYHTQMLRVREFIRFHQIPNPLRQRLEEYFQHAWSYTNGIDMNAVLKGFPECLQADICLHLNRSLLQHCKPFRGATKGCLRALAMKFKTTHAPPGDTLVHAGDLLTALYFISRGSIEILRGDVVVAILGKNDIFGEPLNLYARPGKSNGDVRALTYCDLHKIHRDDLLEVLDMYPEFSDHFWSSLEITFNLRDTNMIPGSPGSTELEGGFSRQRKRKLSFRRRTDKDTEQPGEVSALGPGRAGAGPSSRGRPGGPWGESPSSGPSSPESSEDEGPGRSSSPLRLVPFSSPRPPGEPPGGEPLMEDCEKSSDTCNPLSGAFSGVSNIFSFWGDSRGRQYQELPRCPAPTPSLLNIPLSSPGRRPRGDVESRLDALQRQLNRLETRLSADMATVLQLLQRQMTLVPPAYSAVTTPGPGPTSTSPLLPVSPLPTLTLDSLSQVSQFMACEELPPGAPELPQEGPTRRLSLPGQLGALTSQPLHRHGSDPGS

| SMILES | hERG current change (%, negative = inhibition) at 10uM [%] |
| --- | --- |
| Cc1nc2c(sc3nc4c(cc32)COC(C)(C)C4)c(=O)n1Cc1ccccc1 | -10.6 |
| COc1cc(-c2noc(C)c2C#Cc2ccsc2)cc(OC)c1OC | 10.8 |
| N#C/C(N)=C(/C#N)N=Cc1cccc(Cl)c1 | 4.99 |
| CC(C)(C)c1ccc(/C=C(\c2nc3ccccc3[nH]2)S(=O)(=O)c2ccccc2)cc1 | 0.84 |
| Cc1c(N=Cc2c(O)n(CCc3ccccc3)c(=O)[nH]c2=O)c(=O)n(-c2ccccc2)n1C | -39.3 |
| Cc1cccnc1NC(=O)CNC(=O)c1cccs1 | -8.89 |
| O=C(CSc1n[nH]c(=O)n1-c1ccc2c(c1)OCCO2)Nc1ccccc1 | 13 |
| COc1ccc(CNC(=S)NCc2ccc(F)cc2)cc1 | -23.5 |
| Cc1ccc2nc(SCC(=O)Nc3ccc(C(N)=O)cc3)[nH]c2c1 | 3.74 |
| CN(C)CCNc1nc2c(c(=O)[nH]c(=O)n2C)n1CC(O)COc1ccc(Cl)cc1Cl (stereo not shown) | -55 |
| CCOCCCNc1ncnc2c1nc1n2CCCC1 | 17.2 |
| CCc1ccc(N(CC(=O)Nc2ccccc2C(=O)N2CCCC2)S(C)(=O)=O)cc1 | -10.6 |
| Cn1c(=O)c2c(nc(CN3CCc4ccccc4C3)n2Cc2ccc(F)cc2)n(C)c1=O | -26.5 |
| OCCC1CN(Cc2cnc(N3CCCC3)s2)CCN1C1CCCC1 (stereo not shown) | -7.38 |
| O=C(Nc1nc(-c2ccc(F)cc2)cs1)c1cnccn1 | -0.514 |
| COc1ccccc1NC(=O)C(C)OC(=O)c1cccc(-n2cnnn2)c1 (stereo not shown) | -35.2 |
| CCOC(=O)c1cccc(NC(=O)c2cccs2)c1 | -13.1 |
| COc1ccc(C2=NS(=O)(=O)N(C)C(C(=O)NCc3ccc4c(c3)OCO4)=C2)cc1 | -63.3 |
| COc1ccc(CN2CCN(Cc3ccccc3C(F)(F)F)CC2)c(OC)c1.O=C(O)C(=O)O | -74.2 |
| CCn1c(CNC(=O)c2ccccc2Br)nnc1SCC(=O)NC1=NCCS1 | 27.9 |
| CS(=O)(=O)N1CCN(C2C3CC4CC(C3)CC2C4)CC1.O=C(O)C(=O)O (stereo not shown) | 26.3 |
| Cc1oc(CC(C)C)cc1C(=O)Nc1cccc2ccccc12 | -58.8 |

| SMILES | hERG current change (%, negative = inhibition) at 10uM [%] |
| --- | --- |
| C(=N\N1CCN(C2c3ccccc3-c3ccccc32)CC1)/c1cccnc1 | 2.63 |
| O=C1CC(c2ccccc2)CC(O)=C1C=NCCCN1CCOCC1 (stereo not shown) | -9.92 |
| CCOc1ccc(CCNC(=O)CCC(=O)N2CCOc3ccccc32)cc1OCC | -7.82 |
| CCc1cccc(OC2OC(CO)C(O)C(O)C2NC(C)=O)c1 (stereo not shown) | 0.684 |
| CC(C(=O)NCc1cccs1)n1cccc1 (stereo not shown) | 7.58 |
| COc1cccc(NC(=O)c2ccc(OC(F)(F)F)cc2)c1 | 1.07 |
| CC(C)OC(=O)c1cc(C(=O)c2cc(F)ccc2O)coc1=N | -7.34 |
| CCN1CC2=C(OC(N)=C(C#N)C2c2ccccc2)/C(=C\c2ccccc2)C1 (stereo not shown) | -6.02 |
| Cc1cc(C)c(NC(=O)CSc2nnc(-c3ccncc3)n2Cc2ccco2)c(C)c1 | -31.6 |
| N#Cc1ccc(N2CCNCC2)c(F)c1 | -69 |
| COc1ccc(-n2nc(C(=O)N3CCC(C#N)CC3)c3c4ccccc4n(C)c3c2=O)cc1 | -55.5 |
| Cc1cc(C)nc(/N=C(\N)Nc2ccc(SC(F)F)cc2)n1 | -74.7 |
| COc1ccc(-n2cnnc2SCC(=O)c2cc(C)n(Cc3cccs3)c2C)cc1 | -73.5 |
| COC(=O)COc1ccc(C(C2C(=O)CC(C)(C)CC2=O)C2C(=O)CC(C)(C)CC2=O)cc1 | 15.8 |
| O=C1NC(=O)N(c2ccccc2)C(=O)/C1=C/c1coc2ccc(O)cc2c1=O | -6.18 |
| Cc1cc(OC(C)C(=O)Nc2cccnc2)ccc1Cl (stereo not shown) | 2.05 |
| N#Cc1ccc(-c2cn(-c3ccccc3)c3[n+]2CCCS3)cc1.[Br-] | 16.3 |
| CCOC(=O)C1(Cc2ccccc2)CCCN(Cc2ccccn2)C1 (stereo not shown) | -20.7 |
| CCN(CC(=O)Nc1ccccc1OC)C(=O)C1CCCC1 | 0.547 |
| COc1cc(CNc2ncc(-c3ccc(Cl)cc3)n2C)cc(OC)c1OC.O=C(O)C(=O)O | -66.9 |
| COc1ccc(S(=O)(=O)N2CCCOC2CNC(=O)C(=O)NCCCn2ccnc2)cc1 (stereo not shown) | -3.17 |
